Results from the supplement of paper PMC11402862.

Test system: PPARalpha LBD (GAL4 fusion)
Experiment: luciferase reporter transactivation, fold of solvent control; higher = stronger receptor activation
Settings: HEK293T, exposure time: 24 h
Experimental: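 HEK293T cells were transiently transfected with a GAL4-DBD fused to the ligand-binding domain of a human nuclear receptor (PPARα, PPARγ, PPARδ, FXR, LXRα, PXR, RARα or CAR), the GAL4-(UAS)5-TK firefly luciferase reporter and a Renilla luciferase normalisation plasmid. Cells were exposed to compound for 24 h in 0.5% DMSO. Firefly/Renilla luciferase was expressed as fold of the solvent control (=1). Values are the mean of 2-3 biological replicates; receptor agonists were used as positive controls.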

| SMILES | luciferase reporter transactivation (concentration: 1 µM) | luciferase reporter transactivation (concentration: 5 µM) | luciferase reporter transactivation (concentration: 10 µM) | luciferase reporter transactivation (concentration: 25 µM) | luciferase reporter transactivation (concentration: 50 µM) | luciferase reporter transactivation (concentration: 100 µM) | luciferase reporter transactivation (concentration: 250 µM) | luciferase reporter transactivation (concentration: 500 µM) |
| --- | --- | --- | --- | --- | --- | --- | --- | --- |
| O=S(=O)(O)CCC(F)(F)C(F)(F)C(F)(F)C(F)(F)C(F)(F)C(F)(F)F [6:2 fluorotelomer sulfonic acid] | 1.06 | 0.983 | 1.08 | 1.08 | 1.13 | 1.78 |  |  |
| O=C(O)C(F)(F)C(F)(F)C(F)(F)C(F)(F)F [perfluoropentanoic acid] | 1.14 | 1.05 | 1.12 | 1.18 | 1.15 | 1.31 | 1.35 | 1.58 |
| O=S(=O)(O)CCC(F)(F)C(F)(F)C(F)(F)C(F)(F)C(F)(F)C(F)(F)C(F)(F)C(F)(F)F [8:2 fluorotelomer sulfonic acid] | 1.07 | 1.09 | 1.18 | 1.29 | 1.33 | 1.97 | 1.6 | 1.31 |
| OCCC(F)(F)C(F)(F)C(F)(F)C(F)(F)C(F)(F)C(F)(F)F [6:2 fluorotelomer alcohol] | 0.709 | 0.741 | 0.818 | 0.925 | 0.748 | 0.765 | 0.656 | 0.825 |
| CC(C)(Sc1ccc(CCN(CCCCC2CCCCC2)C(=O)NC2CCCCC2)cc1)C(=O)O | 46 |  |  |  |  |  |  |  |
